# An excerpt weighted towards active compounds, which were near 1.8% of everything screened.
# HDAC3 inh: blocks human histone deacetylase 3 | 0.15% of 320,000 active | O15379 | recombinant HDAC3, fluorogenic peptide/trypsin coupled, fluorescence | inhibition, % at 8.3 µM; in the data active = inhibition above about 26%, passing the limit was not always enough; inconclusive = no clear call, values can overlap the other calls
# Neddyl block: inhibitors of human cullin neddylation | TR-FRET cullin neddylation, biochemical | 0.58% of 360,000 active | inhibition, % at 25 µM | AID 651699 | P61081+Q13564; in the data active = inhibition above about 36%
# Target sequence (P61081 whole entry, looked up): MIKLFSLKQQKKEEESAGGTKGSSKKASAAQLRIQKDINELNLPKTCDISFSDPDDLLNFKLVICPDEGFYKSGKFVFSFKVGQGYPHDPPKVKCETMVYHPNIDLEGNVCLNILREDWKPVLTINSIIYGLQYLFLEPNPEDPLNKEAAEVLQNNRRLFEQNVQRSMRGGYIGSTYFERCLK
# Target sequence (Q13564 whole entry, looked up): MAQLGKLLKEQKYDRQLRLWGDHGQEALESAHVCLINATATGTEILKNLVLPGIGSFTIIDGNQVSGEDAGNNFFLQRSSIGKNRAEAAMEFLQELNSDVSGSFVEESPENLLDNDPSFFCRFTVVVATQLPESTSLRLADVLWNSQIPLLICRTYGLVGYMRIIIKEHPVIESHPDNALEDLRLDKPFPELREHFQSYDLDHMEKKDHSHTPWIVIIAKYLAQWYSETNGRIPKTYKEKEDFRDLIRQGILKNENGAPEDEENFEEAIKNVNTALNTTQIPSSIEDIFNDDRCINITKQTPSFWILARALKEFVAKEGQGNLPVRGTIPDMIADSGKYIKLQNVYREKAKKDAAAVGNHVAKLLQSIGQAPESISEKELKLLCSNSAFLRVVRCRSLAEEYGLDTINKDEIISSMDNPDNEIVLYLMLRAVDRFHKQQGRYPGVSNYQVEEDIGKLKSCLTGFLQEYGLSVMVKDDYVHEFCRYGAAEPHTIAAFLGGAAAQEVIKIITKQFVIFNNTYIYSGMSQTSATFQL
# Cardio protect: myocardial damage modulation in H9c2 cells. H9c2 cardiomyocytes, H2O2 injury protection, ATPLite, 2 h. protection from H2O2 cell death, % at 20 µM. 0.63% of 360,000 active;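 active = compounds giving at least 50% protection of heart cells from peroxide-induced death in the single-dose screen, raw or plate-pattern-corrected value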;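 note: 0% = DMSO wells with peroxide and 100% = DMSO wells without peroxide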
# GRK2 inh: human GRK2 inhibition via aptamer displacement; bead flow cytometry, FAM-aptamer displacement from GRK2; inhibition of aptamer binding, % at 10 µM; P25098; 0.59% of 330,000 active;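 active = inhibition of aptamer binding above 40%, roughly 3 SD of noise, on plates passing a quality check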;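 note: median bead fluorescence of bound FAM aptamer so fluorescent compounds give negative values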
# GRK2 CP1: human GRK2 inhibition confirmation, cherry pick 1. shares compounds with GRK2 inh. bead-bound GRK2, FAM-aptamer displacement, flow cytometry. 4% of 2,000 active. aptamer displacement, % at 10 µM. AID 504451;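 active = aptamer displacement above 40%, near three times the noise of non-fluorescent compounds, on plates passing quality checks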;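 note: negative values mostly reflect intrinsic compound fluorescence rather than true enhancement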
# Aptamer quench SP: aptamer fluorescence quenching in GRK2 counter-screen; shares compounds with GRK2 inh; Carboxyfluorescein RNA aptamer on beads, flow cytometry quenching; stronger effect = lower value; fluorescence response (% of DMSO), % at 10 µM; 2,000 tested, under 10 active;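 active = compounds that quench the bead-bound fluorescent RNA probe, cutting fluorescence to under half of the solvent control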;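 note: counterscreen run without GRK2 so only probe quenching by compound is measured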
# Neddyl inh conf: confirmation of human cullin neddylation inhibitors; shares compounds with Neddyl block; TR-FRET cullin neddylation biochemical assay; calls only at 25 µM; 13% of 1,800 active; in the data active = inhibition above about 40%;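 note: neddylation substrate is the cullin 1 ring ligase complex with SKP2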
# An asterisk follows results filed as active; i = inactive; ? = inconclusive; . = no result shown; + = active, no number.
SMILES,HDAC3 inh,Neddyl block,Cardio protect,GRK2 inh,Neddyl inh conf,others
Cc1cc(N(CCCl)CCCl)ccc1C=NNC(=O)c1cccnc1,.,38.6*,9.9,.,i,
CN(C)C(=O)Oc1c(Cl)cc(Cl)c2ccccc12,0.0,-17.8,0.2,1.0,.,
CCCCCCC(=O)N/N=C/c1c(O)n(C2CC2)c(=S)[nH]c1=O,5.4,55.9*,5.9,0.0,i,
O=C1CN=C(c2ccc[nH]2)c2cc(Cl)ccc2N1,0.5,39.1*,-2.7,5.0,+,
CC(=O)OC[C@]12CCC(C)=C[C@H]1O[C@@H]1[C@H](O)[C@@H](OC(C)=O)[C@@]2(C)[C@]12CO2,-4.9,4.6,-2.4,0.0,.,
Cc1ccc(C2(O)CCN3CCCCC32)cc1 (stereo not drawn),6.8,4.4,-2.2,2.0,.,
CC(Cc1ccccc1)N1C(=O)c2ccccc2C1=O (stereo not drawn),-2.2,-0.7,7.7,0.0,.,
O=C1CN=C(c2ccc(Br)cc2)c2oc3ccccc3c2N1,1.5,40.5*,-8.5,7.0,i,
CCN(CC)c1ccc(N=Cc2c(O)n(-c3ccccc3C)c(=O)[nH]c2=O)cc1,0.9,-17.8,3.3,27.0,.,GRK2 CP1=0.4;Aptamer quench SP=107.2
CCCCCCC(=O)N/N=C/c1c(O)n(C(C)CC)c(=S)[nH]c1=O (stereo not drawn),12.1,33.5,8.8,0.0,.,
CN1CCN(c2ccc(C(N)=O)cc2N)CC1,-16.3,.,-5.9,43.0*,.,GRK2 CP1=-1.5;Aptamer quench SP=101.5
CN(C)c1ccc(/C=C/c2cc[n+](C)c3ccccc23)cc1,.,-9.6,-19.1,.,.,
CC(=O)N(C1=NCCCS1)c1ccc(Cl)cc1,-0.6,-5.6,-6.2,0.0,.,
C[N+](C)(C)CCOC(=O)CBr,1.6,-11.2,16.8,14.0,.,GRK2 CP1=0.1;Aptamer quench SP=103.5
O=C(c1cc(F)ccc1F)C1CCCN(CCCc2ccccc2)C1 (stereo not drawn),9.9,7.2,8.3,0.0,.,
CCOc1ccc(C2(C#N)CC[N+](C)(C)CC2)cc1,1.4,5.2,10.2,0.0,.,
C[n+]1ccc(-c2ccccc2)c2ccccc21,-21.6,27.9*,-20.5,0.0,+,
CN(C)C(=O)Oc1ccc(Cl)c2cccnc12,?,42.5*,-2.2,0.0,i,
CN1CCN(C(=O)COc2ccc(S(=O)(=O)N(C)Cc3ccccc3)cc2)CC1,3.7,1.1,-3.4,54.0*,.,GRK2 CP1=-22.2;Aptamer quench SP=150.8
CCn1c(O)c(/C=N/NC(=O)c2ccccc2)c(=O)[nH]c1=S,-3.1,60.3*,-1.9,1.0,i,
CC(=O)OCC[N+](C)(C)C,4.7,-5.0,16.8,3.0,.,
FC(F)(F)c1cccc(-n2nnnc2C2(N3CCOCC3)CCCCC2)c1,1.5,-5.3,-11.5,3.0,.,

# Screens deposited in PubChem by several laboratories.
